Drawing on PubChem BioAssay AID2283105 (EPA ToxCast), this text covers AC50 and outcome for twelve molecules.

Calls of active or inactive are those of the source. The calls were made as follows: active = hit-call score of the fitted dose curve at least 0.9, where 1 is the maximum; inactive = score below 0.9.

The target in the assay is human CYP2E1, CYP2E1 (gene 1571) (UniProt P05181). The assay is described as follows: NVS_ADME_hCYP2E1: NovaScreen (NVS) CYP450-related Enzyme Activity (ADME) Assay for human CYP2E1. As for the experimental part: NVS_ADME_hCYP2E1 is a biochemical, single-readout assay that uses extracted gene-proteins in a cell-free assay. Measurements were taken 0.5 hour after chemical dosing in a 96-well plate.NVS_ADME_hCYP2E1 is one of one assay component(s) measured or calculated from the NVS_ADME_hCYP2E1 assay. It is designed to make measurements of enzyme activity, a form of enzyme reporter, as detected with fluorescence intensity signals by Fluorescence technology.Data from the assay component NVS_ADME_hCYP2E1 was analyzed into 1 assay endpoint. This assay endpoint, NVS_ADME_hCYP2E1, was analyzed in the positive analysis fitting direction relative to Acetonitrile as the negative control and baseline of activity. Using a type of enzyme reporter, loss-of-signal activity can be used to understand changes in the enzymatic activity as they relate to the gene CYP2E1. Furthermore, this assay endpoint can be referred to as a primary readout, because this assay has produced multiple assay endpoints where this one serves a enzymatic activity function. To generalize the intended target to other relatable targets, this assay endpoint is annotated to the cyp intended target family, where the subfamily is xenobiotic metabolism.
human CYP2E1, CYP2E1 (gene 1571), sequence (P05181 whole entry, looked up): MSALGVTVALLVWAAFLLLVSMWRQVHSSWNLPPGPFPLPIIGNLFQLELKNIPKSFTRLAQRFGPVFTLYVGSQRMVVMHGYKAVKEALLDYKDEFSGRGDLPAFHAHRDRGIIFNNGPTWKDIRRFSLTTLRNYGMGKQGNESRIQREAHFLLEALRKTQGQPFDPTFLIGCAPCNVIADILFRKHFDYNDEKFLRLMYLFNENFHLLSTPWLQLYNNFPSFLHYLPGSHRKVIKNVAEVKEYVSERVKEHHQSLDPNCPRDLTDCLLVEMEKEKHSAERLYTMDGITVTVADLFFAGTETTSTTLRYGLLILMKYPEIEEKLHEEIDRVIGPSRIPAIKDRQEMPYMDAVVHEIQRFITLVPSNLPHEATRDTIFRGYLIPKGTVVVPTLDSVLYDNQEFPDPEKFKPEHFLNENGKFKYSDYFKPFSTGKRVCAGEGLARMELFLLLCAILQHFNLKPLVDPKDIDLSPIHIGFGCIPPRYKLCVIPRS
Binding assays used specific radioligands (tritiated, iodinated) with non-radioactive competitive displacement ligands in agonist or antagonist protocols (as indicated) and various reference compounds and inhibitors to titrate specific binding to receptors and transporters. Most enzyme assays (CYPs, kinases, phosphatases, proteases, HDACs) used recombinant protein and specific substrates (fluorescence mostly, some colorimetric and radioactive) and inhibitors, followed by a biochemical separation of substrate and product. All assays for the biochemical HTS were initially run in duplicate at a single concentration (10 uM for CYP450 assays and 25 uM for all others). Assay-chemical combinations meeting a pre-defined threshold (e.g., 30% inhibition and other criteria defined below) were then run in singleton concentration-response format with maximum concentration of 20 uM for CYPs and 50 uM for all others. Each assay was run with positive and negative controls, and concurrent controls on every plate. The follow-up (secondary) screen tested active chemical-pairs in concentration series, as well as a few additional assays not tested in the primary screen, some selected negative inactives, and several cases re-run in the concentration series for confirmatory purposes.
The AC50 is the midpoint of the concentration-response curve, whichever way the signal moves. For the molecule `CC[C@H](C)[C@H]1O[C@]2(C=C[C@@H]1C)C[C@@H]1C[C@@H](C/C=C(\C)[C@@H](O[C@H]3C[C@H](OC)[C@@H](O[C@H]4C[C@H](OC)[C@@H](NC)[C@H](C)O4)[C@H](C)O3)[C@@H](C)/C=C/C=C3\CO[C@@H]4[C@H](O)C(C)=C[C@@H](C(=O)O1)[C@]34O)O2`, the AC50 was 551 nM (active).
Same read-out and setting: the value for `CCCN(CCOc1c(Cl)cc(Cl)cc1Cl)C(=O)n1ccnc1` was 486 nM (active).
Same read-out and setting: the value for `CC(C)(C)C(O)C(Oc1ccc(Cl)cc1)n1cncn1` (configuration not stated) was 604 nM (active); that for `COP(=S)(OC)Oc1ccc([N+](=O)[O-])c(C)c1` was 319 nM (active).
For the molecule `CC(C)NC(=O)N1CC(=O)N(c2cc(Cl)cc(Cl)c2)C1=O`, the outcome was inactive.
The same measure, in the same setting: the value for `N#Cc1c[nH]cc1-c1cccc2c1OC(F)(F)O2` was “inactive”; that for `N#CSCSC#N` was “inactive”.
`CCC(=NOC/C=C/Cl)C1=C(O)CC(C2CCOCC2)CC1=O` (configuration not stated): the AC50 is 3500 nM (active).
With `COP(=S)(OC)SCn1nnc2ccccc2c1=O`, the molecule was called inactive.
Still for that read-out and setting: the value for `COP(=S)(OC)Oc1ccc([N+](=O)[O-])cc1` was “inactive”; that for `FC(F)C(F)(F)OCC(Cn1cncn1)c1ccc(Cl)cc1Cl` (configuration not stated) was “inactive”.
Same read-out and setting: the value for `COc1nn(CSP(=S)(OC)OC)c(=O)s1` was “inactive”.
